APP 5'UTR act – APP 5'UTR luciferase reporter activation. AID 1276. activation, % at 2 µM. 190,000 compounds, 1% hits. SH-SY5Y APP 5'UTR luciferase reporter, luminescence; zero percent = DMSO vehicle wells;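 active means activation above a set limit, based on mean plus 3 SD of controls, cut at about 140% in these data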
STAT1 activator – increases IFN-gamma driven STAT1 reporter signal; NIH 3T3 STAT1-luciferase reporter, luminescence; 100% = IFN-gamma alone, no compound; 200,000 compounds, 2.6% hits; activation (% of control), % at 5.5 µM;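 active means activation above the screen-wide mean activation plus 3 SD, cut at about 130% in these data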;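 further: raw ratio to IFN-gamma control signal so 100% means no change and 0% no light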
APP transl inh – APP translation inhibition. SH-SY5Y APP 5'UTR-luciferase reporter, luminescence. inhibition, % at 2 µM. 190,000 compounds, 0.82% hits. AID 1285;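 active means inhibition above a set limit, derived from the sample mean plus 3 SD, cut at about 45% in these data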
Wee1 degr inh – blocks degradation of human Wee1 kinase. HeLa Luc-Wee1K328M stability, luciferase luminescence; 100% = proteasome inhibitor MG132 effect. P30291. 220,000 compounds, 1.2% hits. reporter increase, % at 5 µM;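 active means activation above the mean of all tested compounds plus 3 SD, set per screening run, cut at about 8.8% in these data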;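 further: cells exposed to compound for 20 h before luminescence read; 0% = DMSO alone and 100% = MG132 at 30 µM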
Target sequence (P30291 whole entry K328M): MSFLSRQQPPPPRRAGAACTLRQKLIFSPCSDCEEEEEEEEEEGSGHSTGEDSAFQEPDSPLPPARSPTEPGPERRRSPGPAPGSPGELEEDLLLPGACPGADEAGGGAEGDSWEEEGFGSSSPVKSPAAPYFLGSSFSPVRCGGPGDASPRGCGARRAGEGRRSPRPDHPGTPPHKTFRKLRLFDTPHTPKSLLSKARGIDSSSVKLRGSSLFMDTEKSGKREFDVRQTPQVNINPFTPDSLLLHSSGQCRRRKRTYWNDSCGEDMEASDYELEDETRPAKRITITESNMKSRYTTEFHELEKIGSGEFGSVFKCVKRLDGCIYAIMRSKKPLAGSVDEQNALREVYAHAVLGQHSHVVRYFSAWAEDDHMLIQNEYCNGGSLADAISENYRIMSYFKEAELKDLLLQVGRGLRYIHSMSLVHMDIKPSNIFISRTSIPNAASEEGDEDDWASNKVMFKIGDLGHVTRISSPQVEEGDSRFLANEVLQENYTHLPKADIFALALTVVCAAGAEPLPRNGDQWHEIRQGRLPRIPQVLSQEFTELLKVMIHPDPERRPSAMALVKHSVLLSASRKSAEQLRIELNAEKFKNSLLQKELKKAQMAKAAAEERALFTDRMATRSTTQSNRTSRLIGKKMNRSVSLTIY
Hsp70 act – switches on Hsp70 transcription; HeLa Hsp70 promoter luciferase reporter, luminescence; scaled: vehicle 0, proteasome-inhibitor control 100%; 200,000 compounds, 0.04% hits; AID 1203; activation, % at 10 µM;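 active means activation above the mean across all tested compounds plus 3 SD, cutoff set per campaign, cut at about 5.5% in these data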;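 further: 100% = MG132 at 30 µM as the positive control and 0% = DMSO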
NF-kB neuron act – compounds increasing NF-kB expression in human neuronal cells | 190,000 compounds, 1.6% hits | AID 1239 | fold change at 12.5 µM | NF-kB reporter expression; hits give high values; in the data active means fold change above about 3.3
* = called active by the depositor. In the library only some 4.8% were active in any assay of this set; here they are far more common.

What do the screens show for `C/C(=N\NC(=O)c1ccccc1O)c1cccs1`?
APP 5'UTR act: 107.3; STAT1 activator: 114.1; APP transl inh: -107.3; Wee1 degr inh: 1.8; Hsp70 act: -0.4; NF-kB neuron act: 3.59*

Results for CCN1/C(=C/c2ccc3cc(C)ccc3[n+]2CC)Sc2cc(C)c(C)cc21 ?
APP 5'UTR act: -46.2; STAT1 activator: 82.4; APP transl inh: 46.2*; Wee1 degr inh: -3.7; Hsp70 act: -0.3; NF-kB neuron act: 1.22

Results for N#Cc1nc(-c2ccccc2)oc1NCC1CCCO1 (configuration not stated) ?
APP 5'UTR act: -9.6; STAT1 activator: 101.5; APP transl inh: 9.6; Wee1 degr inh: 1.9; Hsp70 act: -0.2; NF-kB neuron act: 1.12

Results for COc1cc(NC(=O)c2cc(Cl)nnc2Cl)cc(OC)c1OC ?
APP 5'UTR act: 12.4; STAT1 activator: 91.8; APP transl inh: -12.4; Wee1 degr inh: 10.1*; Hsp70 act: 0.3; NF-kB neuron act: 1.33

What do the screens show for `CN(C)S(=O)(=O)c1ccc(C(=O)Nc2cc(S(=O)(=O)Nc3ccccc3Cl)ccc2N2CCCCC2)cc1`?
APP 5'UTR act: 41.0; STAT1 activator: 96.5; APP transl inh: -41.0; Wee1 degr inh: -2.8; Hsp70 act: -0.1; NF-kB neuron act: 0.68

How did O=C(N/N=C/c1ccccn1)c1cc([N+](=O)[O-])cc([N+](=O)[O-])c1 do in these assays?
APP 5'UTR act: -5.2; STAT1 activator: 129.1*; APP transl inh: 5.3; Wee1 degr inh: -2.6; Hsp70 act: 0.2; NF-kB neuron act: 0.8

Results for CCCSc1nnc(CNC(=O)C23CC4CC(CC(C4)C2)C3)n1Cc1ccccc1 ?
APP 5'UTR act: 4.8; STAT1 activator: 106.3; APP transl inh: -4.8; Wee1 degr inh: 0.7; Hsp70 act: -0.4; NF-kB neuron act: 0.93

Results for COc1cccc(N2CC(O)=C(c3nc4ccccc4s3)C2=N)c1 ?
APP 5'UTR act: -88.5; STAT1 activator: 128.3; APP transl inh: 88.5*; Wee1 degr inh: 5.8; Hsp70 act: -0.1; NF-kB neuron act: 1.3

How did O=C(O)C1=C[C@@H](c2csc3ccccc23)C[C@@H](OCCCCO)O1 do in these assays?
APP 5'UTR act: 7.3; STAT1 activator: 97.0; APP transl inh: -7.3; Wee1 degr inh: 1.1; Hsp70 act: 0.2; NF-kB neuron act: 1.02

What do the screens show for `N#C/C(=N\Nc1ccc(F)cc1)C(=N)N1CCCCCC1`?
APP 5'UTR act: 185.2*; STAT1 activator: 150.1*; APP transl inh: -185.2; Wee1 degr inh: 0.5; Hsp70 act: -0.1; NF-kB neuron act: 7.72*

Results for COc1ccc2nc(SCC(=O)N3CCNC3=O)[nH]c2c1 ?
APP 5'UTR act: 42.3; STAT1 activator: 128.2; APP transl inh: -42.3; Wee1 degr inh: 9.0*; Hsp70 act: 0.2; NF-kB neuron act: 2.28

Results for Cc1ccc(N=Nc2ccc(O)c3ncccc23)cc1C ?
APP 5'UTR act: -26.6; STAT1 activator: 103.4; APP transl inh: 26.6; Wee1 degr inh: 1.8; Hsp70 act: -0.3; NF-kB neuron act: 1.01

How did CCN(CC)S(=O)(=O)c1ccc2oc(C(=O)O)c(C)c2c1 do in these assays?
APP 5'UTR act: 2.7; STAT1 activator: 102.5; APP transl inh: -2.7; Wee1 degr inh: -0.2; Hsp70 act: -0.2; NF-kB neuron act: 1.08

How did O=C(NNC(=O)c1cccs1)c1ccc(S(=O)(=O)N2CCCCC2)cc1 do in these assays?
APP 5'UTR act: -1.9; STAT1 activator: 96.9; APP transl inh: 1.9; Wee1 degr inh: 3.0; Hsp70 act: 0.1; NF-kB neuron act: 1.09

What do the screens show for `Cc1ccc(C(=O)CSc2nnc3ccccn23)c(C)c1`?
APP 5'UTR act: 167.4*; STAT1 activator: 119.4; APP transl inh: -167.4; Wee1 degr inh: 2.8; Hsp70 act: 0.0; NF-kB neuron act: 4.08*

Results for N/C(=N\OC(=O)c1ccc(Cl)cc1Cl)c1ccccc1 ?
APP 5'UTR act: 174.2*; STAT1 activator: 108.4; APP transl inh: -174.2; Wee1 degr inh: 1.1; Hsp70 act: 0.6; NF-kB neuron act: 2.5

What do the screens show for `CCOc1ccccc1C(=O)N1CCN(c2cccc(Cl)c2)CC1`?
APP 5'UTR act: -94.5; STAT1 activator: 104.8; APP transl inh: 94.5*; Wee1 degr inh: -0.6; Hsp70 act: 0.2; NF-kB neuron act: 4*

Results for O=C(/C=C/c1cnc2ccccc2n1)NC12CC3CC(CC(C3)C1)C2 ?
APP 5'UTR act: 190.4*; STAT1 activator: 150.1*; APP transl inh: -190.3; Wee1 degr inh: 4.7; Hsp70 act: -0.1; NF-kB neuron act: 1.02

Results for CCCCCOc1ccc(Br)cc1CSC(=N)N ?
APP 5'UTR act: -62.8; STAT1 activator: 70.4; APP transl inh: 62.8*; Wee1 degr inh: 1.2; Hsp70 act: -0.4; NF-kB neuron act: 1.11

What do the screens show for `CCOC(=O)/C=C/C(=O)Nc1ccc(S(=O)(=O)N(C)c2ccccc2)cc1`?
APP 5'UTR act: 15.1; STAT1 activator: 102.0; APP transl inh: -15.1; Wee1 degr inh: 10.1*; Hsp70 act: -0.3; NF-kB neuron act: 0.84

How did O=C(CSc1nnc(-c2ccc(O)cc2)o1)N1CCOCC1 do in these assays?
APP 5'UTR act: 0.8; STAT1 activator: 114.5; APP transl inh: -0.8; Wee1 degr inh: -1.5; Hsp70 act: -0.1; NF-kB neuron act: 1.62

What do the screens show for `CC(=O)C1=C(O)C(=O)N(c2ccc(C(=O)O)cc2)C1c1ccccc1` (configuration not stated)?
APP 5'UTR act: -1.9; STAT1 activator: 95.3; APP transl inh: 1.9; Wee1 degr inh: 9.2*; Hsp70 act: -0.5; NF-kB neuron act: 1.14

How did C(=N\Nc1ccccc1)/c1ccc(N2CCOCC2)cc1 do in these assays?
APP 5'UTR act: 105.8; STAT1 activator: 120.9; APP transl inh: -105.8; Wee1 degr inh: -1.7; Hsp70 act: -0.3; NF-kB neuron act: 1.37

How did CC(=O)c1sc(NC(=O)c2ccccc2)nc1-c1ccccc1 do in these assays?
APP 5'UTR act: 101.2; STAT1 activator: 150.5*; APP transl inh: -101.2; Wee1 degr inh: 3.1; Hsp70 act: 0.2; NF-kB neuron act: 4.92*

What do the screens show for `COc1ccc(C(C(=O)NC2CCCC2)N(CCN(C)C)C(=O)c2snc(C(N)=O)c2N)cc1` (configuration not stated)?
APP 5'UTR act: 4.0; STAT1 activator: 104.2; APP transl inh: -4.0; Wee1 degr inh: 2.5; Hsp70 act: 0.4; NF-kB neuron act: 1.06

Results for COC(=O)c1cc(C(=O)N2CCN(c3cccc(Cl)c3)CC2)cc([N+](=O)[O-])c1 ?
APP 5'UTR act: -92.3; STAT1 activator: 93.1; APP transl inh: 92.3*; Wee1 degr inh: 0.1; Hsp70 act: 0.1; NF-kB neuron act: 0.98

Results for CC(C)[C@H](NC(=O)c1ccccc1Cl)C(=O)NC1CCCCCC1 ?
APP 5'UTR act: -1.1; STAT1 activator: 99.5; APP transl inh: 1.1; Wee1 degr inh: -1.8; Hsp70 act: -0.1; NF-kB neuron act: 1.25

How did Nc1c(-c2ccc(Cl)cc2)cnn1-c1cccc(C(F)(F)F)c1 do in these assays?
APP 5'UTR act: 64.1; STAT1 activator: 121.4; APP transl inh: -64.1; Wee1 degr inh: 1.1; Hsp70 act: 0.2; NF-kB neuron act: 2.19

What do the screens show for `COc1ccc(/C=C/C(=O)c2cc(F)ccc2OC(=O)c2ccccc2C)cc1OC`?
APP 5'UTR act: -96.7; STAT1 activator: 99.5; APP transl inh: 96.7*; Wee1 degr inh: 4.2; Hsp70 act: 0.2; NF-kB neuron act: 2.57

Results for N/C(=N\OC(=O)COc1ccc(Cl)cc1Cl)c1ccccn1 ?
APP 5'UTR act: 78.2; STAT1 activator: 75.5; APP transl inh: -78.2; Wee1 degr inh: 1.5; Hsp70 act: -0.1; NF-kB neuron act: 5.24*

How did CCCCOc1ccc(-c2ncc(C(=O)O)c(C)n2)cc1 do in these assays?
APP 5'UTR act: 165.4*; STAT1 activator: 136.0*; APP transl inh: -165.4; Wee1 degr inh: -3.8; Hsp70 act: 0.5; NF-kB neuron act: 4.34*

Screens deposited in PubChem BioAssay by several laboratories.
